Test results reported in PubChem BioAssay AID1159580 (chemical genetic matrix, 2015).
“And” between values parts separate entries of the source, which are not always exact repeats. Equal values may be shown once. The campaign covered roughly 5,500 compounds. About 2,000 (36%) were called active. Inconclusive results (about 18%) are left out. No stated cut-off is given here; in the data, active means normalized growth mostly below about 0.91 (no sharp cut-off); inconclusive means no clear call, values can overlap the other calls; inactive means mostly above about 0.92. This is one part of the list.

Test: chemical genetic growth profiling, strain panel (AID 1159580);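 further: tested at 20 µM; growth read once vehicle control cultures reached saturation at 30 °C; 1 = growth at the plate median or of vehicle wells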
Conditions: S. cerevisiae deletion strains, growth OD

Measured: normalized growth

CC(=O)Oc1cc(-c2coc3cc(OC(C)=O)c(OC(C)=O)c(OC(C)=O)c3c2=O)cc(OC(C)=O)c1OC(C)=O
active: locus YAL013W, strain DEP1, stronger effect = lower value 0.67 | locus YAL021C, strain ccr4, stronger effect = lower value 0.81 | locus YAL026C, strain drs2, stronger effect = lower value 0.836 | locus YBL061C, strain skt5, stronger effect = lower value 0.919 | locus YBR023C, strain chs3, stronger effect = lower value 0.841 | locus YBR229C, strain ROT2, stronger effect = lower value 0.89 | locus YBR231C, strain swc5, stronger effect = lower value 0.772 | locus YCL029C, strain bik1, stronger effect = lower value 0.674 | locus YDL035C, strain GPR1, stronger effect = lower value 0.83 | locus YDL074C, strain BRE1, stronger effect = lower value 0.643 | locus YDL101C, strain DUN1, stronger effect = lower value 0.438 | locus YDL192W, strain arf1, stronger effect = lower value 0.899 | locus YDR069C, strain doa4, stronger effect = lower value 0.752 | locus YDR101C, strain arx1, stronger effect = lower value 0.827 | locus YDR137W, strain rgp1, stronger effect = lower value 0.795 | locus YDR162C, strain NBP2, stronger effect = lower value 0.717 | locus YDR297W, strain sur2, stronger effect = lower value 0.914 | locus YDR334W, strain swr1, stronger effect = lower value 0.834 | locus YDR335W, strain msn5, stronger effect = lower value 0.851 | locus YDR502C, strain sam2, stronger effect = lower value 0.898 | locus YEL003W, strain gim4, stronger effect = lower value 0.877 | locus YEL037C, strain rad23, stronger effect = lower value 0.88 | locus YER015W, strain faa2, stronger effect = lower value 0.894 | locus YER111C, strain swi4, stronger effect = lower value 0.469 | locus YER155C, strain BEM2, stronger effect = lower value 0.913 | locus YFR010W, strain ubp6, stronger effect = lower value 0.881 | locus YGL086W, strain mad1, stronger effect = lower value 0.887 | locus YGL173C, strain kem1, stronger effect = lower value 0.85 | locus YGL248W, strain PDE1, stronger effect = lower value 0.845 | locus YGL253W, strain hxk2, stronger effect = lower value 0.862 | locus YGR135W, strain pre9, stronger effect = lower value 0.871 | locus YGR229C, strain SMI1, stronger effect = lower value 0.302 | locus YHR027C, strain rpn1, stronger effect = lower value 0.885 | locus YHR079C, strain IRE1 (second series), stronger effect = lower value 0.794 | locus YHR129C, strain ARP1, stronger effect = lower value 0.844 | locus YHR142W, strain chs7, stronger effect = lower value 0.82 | locus YHR200W, strain rpn10, stronger effect = lower value 0.914 | locus YIL066C, strain RNR3, stronger effect = lower value 0.834 | locus YIL073C, strain SPO22, stronger effect = lower value 0.602 | locus YJL164C, strain tpk1, stronger effect = lower value 0.893 | locus YJL187C, strain SWE1 (second series), stronger effect = lower value 0.273
inactive: locus YAL030W, strain snc1, stronger effect = lower value 0.969 | locus YBR009C, strain hhf1, stronger effect = lower value 0.934 | locus YBR021W, strain FUR4, stronger effect = lower value 0.854 | locus YBR171W, strain sec66, stronger effect = lower value 0.936 | locus YBR279W, strain paf1, stronger effect = lower value 0.937 | locus YCL011C, strain gbp2, stronger effect = lower value 0.93 | locus YCL016C, strain dcc1, stronger effect = lower value 0.948 | locus YCL069W, strain vba3, stronger effect = lower value 0.96 | locus YCR088W, strain abp1, stronger effect = lower value 0.977 | locus YDL005C, strain med2, stronger effect = lower value 0.985 | locus YDL040C, strain nat1, stronger effect = lower value 0.987 | locus YDL185W, strain tfp1, stronger effect = lower value 0.978 | locus YDR001C, strain nth1, stronger effect = lower value 0.977 | locus YDR159W, strain sac3, stronger effect = lower value 0.863 | locus YDR195W, strain ref2 0.947 | locus YDR318W, strain mcm21, stronger effect = lower value 0.967 | locus YDR388W, stronger effect = lower value 0.978 | locus YDR392W, strain spt3, stronger effect = lower value 0.938 | locus YEL061C, strain CIN8 (second series), stronger effect = lower value 0.946 | locus YER016W, strain bim1, stronger effect = lower value 0.972 | locus YER110C, stronger effect = lower value 1.05 | locus YER155C, strain BEM2 (second series), stronger effect = lower value 0.906 | locus YER167W, strain BCK2, stronger effect = lower value 0.949 | locus YGL078C, strain dbp3, stronger effect = lower value 1.01 | locus YGL167C, strain pmr1, stronger effect = lower value 0.956 | locus YGL227W, strain vid30, stronger effect = lower value 0.996 | locus YGL240W, strain doc1, stronger effect = lower value 0.975 | locus YGR252W, strain gcn5, stronger effect = lower value 0.873 | locus YHR013C, strain ard1, stronger effect = lower value 0.877 | locus YHR030C, strain SLT2, stronger effect = lower value 1.05 | locus YHR079C, strain IRE1, stronger effect = lower value 1.07 | locus YHR094C, strain hxt1, stronger effect = lower value 1.03 | locus YIL125W, strain kgd1, stronger effect = lower value 1.03 | locus YIR030C, strain dcg1, stronger effect = lower value 0.974 | locus YJL092W, strain hpr5, stronger effect = lower value 0.964 | locus YJL095W, strain BCK1 (second series), stronger effect = lower value 0.945 | locus YJL115W, strain asf1, stronger effect = lower value 0.978 | locus YJL129C, strain trk1, stronger effect = lower value 0.942 | locus YJL134W, strain LCB3, stronger effect = lower value 0.936 | locus YJL154C, strain vps35, stronger effect = lower value 0.978 | locus YJL166W, strain qcr8, stronger effect = lower value 0.906 | locus YJL168C, strain set2, stronger effect = lower value 1.01 | locus YJL187C, strain SWE1, stronger effect = lower value 0.945 | locus YJR066W, strain TOR1, stronger effect = lower value 0.971
0.179 (active) and 1.03 (inactive): locus YJL095W, strain BCK1, stronger effect = lower value
